In PubChem BioAssay (Tox21) one finds Potency and outcome data, which are given here for 8 compounds.

Each structure is given as a SMILES string. Inconclusive results are not listed. Activity calls are given as the source filed them. Unless noted, calls follow the shape of the dose curve; as a rule, active = well fitted curve in the direction sought with a large enough effect in the repeat runs; inconclusive = weak or mixed curves; inactive = no such curve, though single readings can be large; an effect the other way counts as inactive or inconclusive.

A short description of experiment [1]: qHTS assay for small molecule agonists of the p53 signaling pathway (AID 651631; calls by dose curve; also: nearly all actives have a fitted effect of over 15% in size). In short, it runs like this: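 Stably transfected HCT-116 cells (beta-lactamase behind p53 response elements) get compounds after a 5 h settling period; 16 h later at 37 °C, FRET substrate is loaded and fluorescence read after 2 h.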
(In general: In qHTS, concentration-response curves come from the screen itself.)

The nature of experiment [2]: qHTS assay for small molecules that induce genotoxicity in human embryonic kidney cells expressing luciferase-tagged ATAD5 (AID 651632). Also: nearly all actives have a fitted effect of over 15% in size. In short, it runs like this:
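Luminescent reporter readout, HEK293T ATAD5-luc line: 16 hr drug exposure (37C, 5% CO2) followed by Amplite, 30 min RT.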

Experiment [3] in a line: qHTS assay for small molecule agonists of the p53 signaling pathway - cell viability (AID 651633; calls by dose curve; also: nearly all actives have a fitted effect of over 30% in size; also: potency is read from the fitted curve at half-maximal effect). In short, it runs like this:
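p53RE-bla cells were treated with compound for 16 hours at 37 C. Cytotoxicity was then measured as CellTiter-Glo luminescence after 30 min at room temperature.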

Experiment [4] in a line: qHTS assay for small molecules that induce genotoxicity in human embryonic kidney cells expressing luciferase-tagged ATAD5 - cell viability (AID 651634; calls by dose curve; also: nearly all actives have a fitted effect of over 25% in size; also: potency is read from the fitted curve at half-maximal effect). In short, it runs like this:
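Viability read: CellTiter-Fluor fluorescence, 30 min at 37C. Cells: HEK293T, luciferase-tagged ATAD5. Exposure: 15.5 hr, 37C, 5% CO2, compound or DMSO vehicle.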

Experiment [5] in a line: qHTS assay for small molecule disruptors of the mitochondrial membrane potential - cell viability (AID 720634; calls by dose curve; also: nearly all actives have a fitted effect of over 20% in size; also: potency is read from the fitted curve at half-maximal effect). In short, it runs like this:
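HepG2, 1 hr compound, 37 C. ATP luminescence via CellTiter-Glo, 30 min RT, same well as m-MPI.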

Experiment [6] can be described thus: qHTS assay to test for compound auto fluorescence at 590 nm (red) in HepG2 cells (AID 720674). The gist of the method: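 Seeding: 2,000 HepG2 cells/well, MEM/10% FBS, overnight 37 C. Dosing: compound vs DMSO. Incubation: 1 hr, 37 C, 5% CO2. Read: fluorescence 540 ex/590 em, Rose Bengal sodium as red reference.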
Experiment [7] in a line: qHTS assay to test for compound auto fluorescence at 535 nm (green) in HepG2 cells (AID 720675).
A short description of experiment [8]: qHTS assay to test for compound auto fluorescence at 460 nm (blue) in HEK293 cells (AID 720678). The gist of the method:
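After cell attachment (4-5 hr, 37C), compounds were pinned onto HEK293 monolayers in 10% dialyzed FBS medium. The blue channel (405/460 nm) was read following overnight culture. Equivalency was calculated against triamterene.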

A short description of experiment [9]: qHTS assay to test for compound auto fluorescence at 590 nm (red) in HEK293 cells (AID 720679). In short, it runs like this: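 Plates of HEK293 cells (10% dialyzed FBS) are treated with 23 nL compound or DMSO vehicle after a 4-5 hr attachment period, incubated overnight at 37C, and read for red fluorescence at 540/590nm.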
The nature of experiment [10]: qHTS assay to test for compound auto fluorescence at 535 nm (green) in HEK293 cells (AID 720680).
The nature of experiment [11]: qHTS assay to test for compound auto fluorescence at 460 nm (blue) in HEK293 cell free culture (AID 720681). The gist of the method:
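Compounds were added to cell-free DMEM with 10% FBS and fluorescence read directly. The blue channel used 405 nm excitation and 460 nm emission, with triamterene as the reference fluorophore.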

Experiment [12] in a line: qHTS assay to test for compound auto fluorescence at 535 nm (green) in HEK293 cell free culture (AID 720682). The gist of the method:
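Using fluorescein as calibrant, autofluorescence was quantified at 485/535 nm in cell-free DMEM containing 10% FBS after pintool addition of compound or vehicle.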

The nature of experiment [13]: qHTS assay to test for compound auto fluorescence at 590 nm (red) in HEK293 cell free culture (AID 720683). The gist of the method:
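Cell-free wells of DMEM with 10% FBS received compound, and intrinsic fluorescence was read at excitation/emission 540/590 nm. Values expressed as equivalence to Rose Bengal sodium.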

Experiment [14] is described as follows: qHTS assay to test for compound auto fluorescence at 590 nm (red) in HepG2 cell free culture (AID 720684). The gist of the method: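 Compounds are added to culture medium (MEM, 10% FBS) lacking cells, then fluorescence is read at excitation 540 nm, emission 590 nm, with Rose Bengal sodium as the equivalency standard.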
Experiment [15] in a line: qHTS assay to test for compound auto fluorescence at 460 nm (blue) in HepG2 cell free culture (AID 720685). In short, it runs like this: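 Compound (23 nL) or DMSO pinned into cell-free MEM with 10% FBS; blue fluorescence read at 405/460 nm excitation/emission, expressed as auto-fluorescence equivalency to triamterene.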
A short description of experiment [16]: qHTS assay to test for compound auto fluorescence at 535 nm (green) in HepG2 cell free culture (AID 720686).
The nature of experiment [17]: qHTS assay to test for compound auto fluorescence at 460 nm (blue) in HepG2 cells (AID 720687). The gist of the method:
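HepG2 cells in MEM with 10% FBS, attached overnight at 37 C, were exposed to compound or DMSO for 1 hr at 37 C, 5% CO2. Blue fluorescence was read at 405/460 nm, with triamterene as reference fluorophore.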

Experiment [18] has as its target Glucocorticoid receptor (Homo sapiens) (UniProt P04150). The experiment is described as follows: qHTS assay to identify small molecule agonists of the glucocorticoid receptor (GR) signaling pathway (AID 720691; active = well fitted activation curve with a large enough effect in the signal ratio in the repeat runs, not every such curve was filed as active; the % refers to the signal ratio). In short, it runs like this: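 qHTS in GR-bla HeLa cells: 4 h settling at 37 C/5% CO2, 18 h compound incubation at 37 C, 2 h LiveBLAzer B/G FRET substrate at room temperature, fluorescence intensity measured.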

Experiment [19] shares this target. Nature of the experiment: qHTS assay to identify small molecule antagonists of the glucocorticoid receptor (GR) signaling pathway (AID 720692; active = well fitted inhibition curve with a large enough effect in the signal ratio in the repeat runs, not every such curve was filed as active; the % refers to the signal ratio). The gist of the method:
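Inhibition of glucocorticoid signalling is measured in HeLa cells with a GRE-controlled beta-lactamase reporter; cells are co-treated with compound and 5 nM dexamethasone (final) for 18 h before FRET substrate readout.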

Sequence of Glucocorticoid receptor (Homo sapiens) (P04150 whole entry, looked up): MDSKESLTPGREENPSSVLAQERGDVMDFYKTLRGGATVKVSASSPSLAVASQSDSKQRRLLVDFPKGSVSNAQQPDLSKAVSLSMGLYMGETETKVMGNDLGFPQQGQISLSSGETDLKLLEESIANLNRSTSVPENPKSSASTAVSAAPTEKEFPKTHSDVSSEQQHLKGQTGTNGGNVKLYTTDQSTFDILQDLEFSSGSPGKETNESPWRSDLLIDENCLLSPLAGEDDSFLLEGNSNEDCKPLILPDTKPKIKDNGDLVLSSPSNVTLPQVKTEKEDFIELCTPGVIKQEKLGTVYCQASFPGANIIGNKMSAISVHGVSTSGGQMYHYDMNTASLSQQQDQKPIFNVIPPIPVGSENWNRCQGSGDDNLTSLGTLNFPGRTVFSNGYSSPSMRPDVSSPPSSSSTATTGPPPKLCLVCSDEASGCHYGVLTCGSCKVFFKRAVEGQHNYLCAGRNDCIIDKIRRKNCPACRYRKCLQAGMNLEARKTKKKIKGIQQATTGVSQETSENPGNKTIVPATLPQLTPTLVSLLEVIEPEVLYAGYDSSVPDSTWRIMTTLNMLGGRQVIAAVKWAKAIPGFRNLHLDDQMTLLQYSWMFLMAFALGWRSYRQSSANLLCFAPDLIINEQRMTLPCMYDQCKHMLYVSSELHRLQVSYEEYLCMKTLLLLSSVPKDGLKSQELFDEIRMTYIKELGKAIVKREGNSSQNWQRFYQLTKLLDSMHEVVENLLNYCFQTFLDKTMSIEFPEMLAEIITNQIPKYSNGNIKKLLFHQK

Take `O=S1(=O)OC(c2cc(Br)c(O)c(Br)c2)(c2cc(Br)c(O)c(Br)c2)c2ccccc21`: the Potency entry in [1], in experiment [2] and in experiment [19] was “inactive” each time. The Potency in experiment [3] is 44.5 µM (active); in experiment [4], 25 µM (active); in [5] it was 28.1 µM (active). The outcome in [6], in experiment [7], in [8], in [9], in [10] and in [11] was inactive. Moreover, the compound was called inactive in [12], in experiment [13], in experiment [14], in experiment [15], in experiment [16] and in experiment [17]. In experiment [18], the compound was called inactive.
As for `CN1C(=O)NC(=O)C(C)(C2=CCCCC2)C1=O` (configuration not stated), the Potency result in experiment [1], in experiment [2], in [3], in experiment [4], in experiment [5] and in experiment [19] was “inactive” throughout. The outcome in experiment [6], in experiment [7], in [8], in [9], in [10] and in experiment [11] was inactive. Also, the compound was called inactive in experiment [12], in experiment [13], in experiment [14], in [15], in [16] and in [17]. Besides, the result in experiment [18] was inactive.
Consider `CC(=O)C(C)(C)C`, for which the Potency entry in experiment [1], in [2], in experiment [3], in experiment [4], in [5] and in experiment [19] was “inactive” throughout. The result in experiment [6], in experiment [7], in experiment [8], in [9], in [10] and in experiment [11] was inactive. Further, the outcome in experiment [12], in experiment [13], in experiment [14], in [15], in experiment [16] and in experiment [18] was inactive.
Regarding `CCOc1nc(F)cc2nc(S(=O)(=O)Nc3c(Cl)cccc3Cl)nn12`, the Potency result in [1], in experiment [2], in [3], in experiment [4], in [5] and in experiment [19] was “inactive” in each case. Further, the outcome in experiment [6], in experiment [7], in experiment [8], in [9], in [10] and in [11] was inactive. The outcome in experiment [12], in experiment [13], in [14], in experiment [15], in experiment [16] and in [17] was inactive. Further, in experiment [18], the compound was classed as inactive.
In the case of `COc1cc(Cl)c(OC)cc1Cl`, the Potency entry in experiment [1], in experiment [2], in experiment [3], in experiment [4], in experiment [5] and in experiment [19] was “inactive” in each case. Besides, the compound was classed as inactive in experiment [6], in [7], in experiment [8], in experiment [10], in experiment [11] and in experiment [12]. In addition, the outcome in experiment [13], in [14], in experiment [15], in [16], in experiment [17] and in [18] was inactive.
`CCCCOC(=O)c1ccccc1C(=O)OCc1ccccc1`: the Potency result in experiment [1], in [2], in [3], in [4], in experiment [5] and in experiment [19] was “inactive” in each case. The call in [6], in [7], in experiment [8], in [9], in [10] and in [11] was inactive. In addition, the call in experiment [12], in [13], in experiment [14], in [15], in [16] and in experiment [17] was inactive. In experiment [18], the outcome was inactive.
On to `c1ccoc1`, for which the Potency entry in experiment [1], in experiment [2], in experiment [3], in experiment [4], in experiment [5] and in experiment [19] was “inactive” throughout. The result in experiment [6], in experiment [7], in [8], in experiment [9], in experiment [10] and in [11] was inactive. Also, the compound was classed as inactive in [12], in experiment [13], in experiment [14], in experiment [15], in [16] and in [18].
As for `Brc1ccc(Oc2ccccc2)cc1`, the Potency result in [1], in [2], in [3], in [4], in [5] and in experiment [19] was “inactive” each time. In addition, the call in experiment [6], in experiment [7], in experiment [8], in experiment [10], in experiment [11] and in experiment [12] was inactive. Also, the outcome in experiment [13], in experiment [14], in experiment [15], in [16] and in [18] was inactive.
